Data on 6 compounds can be found in PubChem BioAssay (NCATS).

Several values for one entry are separate records, joined by “and”; a condition that tells them apart may be missing. Identical values can stand only once. Unmarked numbers belong to inactive results. Inconclusive results are not listed. Activity calls are given as the source filed them. Unless noted, the call rests on the fitted dose curve; in most records, active means well fitted curve in the direction sought with a large enough effect; inconclusive means small, poorly fitted or top-dose-only effect, or another doubt; inactive means no such curve, though single readings can be large; an effect the other way counts as inactive or inconclusive. Some results are limits rather than exact numbers.

Experiment [1] in a line: Cell Viability - BJ (AID 421; calls by dose curve;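 further: potency means the concentration at half of the fitted maximal effect; cells exposed to compound for 40 hours at 37 °C before readout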). To be noted: BJ fibroblast viability, qHTS. In outline: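 Cytotoxicity as drop in intracellular ATP (CellTiter-Glo, 20 min RT) after 40 hr compound exposure of BJ fibroblasts at 37 °C. Titrations scaled between DMSO and 100 uM tamoxifen, Hill-fitted for AC50.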
Experiment [2] can be described thus: Cell Viability - Jurkat (AID 426;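 active means dose-dependent loss of cell ATP signal giving a full or clear fitted curve, ranked by lower potency value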;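 further: potency means the concentration at half of the fitted maximal effect; cells exposed to compound for 40 hours at 37 °C before ATP read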). To be noted: qHTS. The method, boiled down: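 Luminescent ATP read-out (CellTiter-Glo, 20 min at room temperature) after 40 hr compound exposure at 37 °C of Jurkat E6-1 cells, 5000/well. Decreased ATP taken as cytotoxicity; AC50 from standard Hill equation.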
On the technique in general: qHTS replaces the single test concentration by a dilution series.

The nature of experiment [3]: Cell Viability - Hek293 (AID 427;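 active means compounds whose dose-response curve shows a full or clear partial loss of cell viability, called from curve shape rather than a numeric limit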;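 further: potency means the concentration at half of the fitted maximal effect; cells exposed to compound for 40 hours at 37 °C before reading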). Particulars: qHTS. The method, boiled down: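 Luminescent ATP content (CellTiter-Glo, 20 min at room temperature) was measured after a 40 hr, 37 °C compound exposure of HEK293 cells. AC50 values came from Hill-equation fits of qHTS concentration-response data normalized to DMSO and 100 uM tamoxifen.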
Experiment [4] is described as follows: Cell Viability - SK-N-SH (AID 435; calls by dose curve;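 further: potency means the concentration at half of the fitted maximal effect; compound exposure lasted 40 h at 37 °C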). To be noted: SK-N-SH neuroblastoma cell viability qHTS. The method, boiled down:
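SK-N-SH human neuroblastoma cells (1500/well) were exposed to compounds in complete medium for 40 h at 37 °C, and intracellular ATP was then measured by CellTiter-Glo luminescence. AC50 was taken from Hill fits, normalized to DMSO and 100 uM tamoxifen.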

A short description of experiment [5]: Cellular Toxicity (caspase-3) Jurkat (AID 655).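 Further: cells exposed to compound for 16 h at 37 °C before reading.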 To be noted: Jurkat caspase-3 activation, luminescence; caspase-3 activation: at 92.2 µM (top of the series), DMSO = 0%, tamoxifen = 100%. In outline:
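Jurkat cells (5000/well) in complete medium were treated with compounds for 16 hr at 37 °C, then Caspase-Glo 3/7 luminescence was read after 20 min at room temperature. Data normalized to DMSO (basal) and 100 uM tamoxifen (100%); AC50 from Hill fit.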

Experiment [6] in a line: Cellular Toxicity (caspase-3) SHSY5Y (AID 657). Particulars: SH-SY5Y caspase-3 activation, DMSO zero, 10 µM staurosporine = 100%; series mostly up to 91.7 µM. The method, boiled down: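 SH-SY5Y human neuroblastoma cells (1500/well) were treated with compounds for 16 h at 37 °C, then Caspase-Glo 3/7 luminescence was read after 1 h at room temperature. Data normalized to DMSO and 10 uM staurosporine; AC50 from Hill fits.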

The nature of experiment [7]: Cellular Toxicity (caspase-3) BJ (AID 658). To be noted: BJ fibroblasts, luminescence, normalized: DMSO 0%, staurosporine 100%; series mostly up to 91.7 µM. The method, boiled down: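 qHTS, BJ fibroblasts, 1000 cells/well; 5 hr preincubation, 16 hr compound, 37 °C; Caspase-Glo 3/7 reagent, 1 hr RT; luminescence. DMSO = 0%, 10 uM staurosporine = 100%. Hill-equation AC50.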

Experiment [8] in a line: Cellular Toxicity (caspase-3) N2a (AID 665).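 Further: compound exposure lasted 16 h at 37 °C before readout.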 To be noted: N2a cells, luminescence, normalized: DMSO 0%, 10 µM staurosporine 100%; series mostly up to 92.2 µM. The method, boiled down:
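Luminescent Caspase-Glo 3/7 readout in N2a mouse neuroblastoma cells after 16 h compound exposure at 37 °C. Signal scaled to DMSO (basal) and 10 uM staurosporine (100%). Concentration-response fitted with Hill equation for AC50.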

The nature of experiment [9]: Cellular Toxicity (caspase-3) Renal Proximal Tubule (AID 667).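 Further: cells exposed to compound for 16 hours at 37 °C before detection.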 Particulars: renal proximal tubule cells; series mostly up to 91.7 µM. The method, boiled down: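 Primary rat proximal tubule cells, 1000/well, 5 h plating at 37 °C, then compound 16 h at 37 °C. Caspase-Glo 3/7 reagent, 1 h RT, luminescence. Normalized to DMSO (basal) and 10 uM staurosporine (100%); Hill-fit AC50.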

Experiment [10] in a line: MultiTox-Fluor Cytotoxicity Assay - LYMP1-001 - Dead Cells (AID 946). To be noted: LYMP1-001 lymphoblastoid cells, dead-cell protease fluorescence; series mostly up to 92.2 µM. The method, boiled down: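 Cytotoxicity as increased dead-cell protease fluorescence (bis-AAF-R110, 485/520 nm), read 60 min after MultiTox-Fluor reagent. Human lymphoblastoid line exposed 16 h; Hill-fitted AC50, with DMSO as 0% and 15 uM tetraoctylammonium bromide as 100%.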

Experiment [11] is described as follows: Cell Viability - LYMP1-002 - Assay at 16 hr (AID 948).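 Further: 0% = DMSO alone and full effect = 92 µM tetraoctylammonium bromide.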 To be noted: LYMP1-002 lymphoblastoid cell viability; series mostly up to 92.2 µM. In outline: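 Human lymphoblastoid cells (LYMP1-002), 2500/well, were preincubated 5 hr at 37 C, then exposed to compounds for 16 hr at 37 C in complete medium. Cellular ATP was read by CellTiter-Glo luminescence after 30 min at room temperature; AC50 from Hill fits.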

A short description of experiment [12]: MultiTox-Fluor Cytotoxicity Assay - LYMP1-003 - Dead Cells (AID 961). Further: nearly all actives have a fitted effect of over 70% in size. Further: potency means the concentration at half of the fitted maximal effect. Particulars: LYMP1-003 lymphoblastoid cells, dead-cell protease fluorescence; series mostly up to 92.2 µM. In outline: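 Dead-cell protease release, detected as bis-AAF-R110 fluorescence at 485/520 nm, was measured in LYMP1-003 cells after 16 h compound treatment at 37 C. AC50 values came from Hill-modeled qHTS curves normalized to DMSO (0%) and 15 uM tetraoctylammonium bromide (100%).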

Experiment [13] can be described thus: Cell Viability - LYMP1-003 - Assay at 24 hr (AID 963).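 Further: plate controls were DMSO only for no effect and tetraoctylammonium bromide positive control for full effect.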 Particulars: LYMP1-003 lymphoblastoid cell viability; series mostly up to 92.2 µM. The method, boiled down: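 CellTiter-Glo luminescence (intracellular ATP) read after 24 hr, 37 C compound exposure of 2500 LYMP1-003 human lymphoblastoid cells/well in complete medium; qHTS concentration series; AC50 via standard Hill equation.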

A short description of experiment [14]: Cell Viability - LYMP2-013 (AID 970). Further: nearly all actives have a fitted effect of over 55% in size. Further: potency means the concentration at half of the fitted maximal effect. Particulars: LYMP2-013 lymphoblastoid cells viability; series mostly up to 92.2 µM. The method, boiled down: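 CellTiter-Glo luminescence (cellular ATP) read after 30 min at RT. Cells: human lymphoblastoid line, 2500/well, 24 hr compound exposure at 37 C. Tetraoctylammonium bromide positive control; AC50 via standard Hill fit of qHTS titrations.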

The nature of experiment [15]: Cell Viability - LYMP2-016 (AID 984).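 Further: cells exposed to compound for 24 hours at 37 °C; on the % scale 0 is the no-effect control and ±100 the full control effect; nearly all actives have a fitted effect of over 55% in size.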 Particulars: LYMP2-016 lymphoblastoid cell viability, qHTS; series mostly up to 92.2 µM. In outline: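 Human lymphoblastoid cells (LYMP2-016), 2500/well in complete medium, preincubated 5 hr at 37 C, then compound-treated 24 hr at 37 C. Intracellular ATP read by CellTiter-Glo luminescence after 30 min at room temperature; AC50 from Hill-equation concentration-response fits.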

Experiment [16] is described as follows: Cell Viability - LYMP1-002 - Assay at 24 hr (AID 993). Further: on the % scale 0 is the no-effect control and ±100 the full control effect. To be noted: LYMP1-002 lymphoblastoid cells viability; series mostly up to 92.2 µM. The method, boiled down: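 CellTiter-Glo luminescence (intracellular ATP) after 24 h compound exposure, 37 C, in LYMP1-002 human lymphoblastoid cells; decreased ATP taken as cytotoxicity. AC50 from standard Hill fit of concentration-response curves.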

The nature of experiment [17]: qHTS Assay for Identification of Small Molecule Inducers of Hypoxia Response (AID 2120; active means well fitted curve in the direction sought with a large enough effect in the signal ratio, with a control signal flat, not every such curve was filed as active; the % refers to the signal ratio; further: 0% is about no effect). Particulars: hypoxia response reporter cells, beta-lactamase ratio readout; series mostly up to 104 µM. The method, boiled down:
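Read-out: CCF4 FRET emission ratio 460nm/530nm (excitation 405nm), converted to %Activity, with AC50 fitted across a compound titration. ME-180 cells carried an HRE-driven beta-lactamase reporter; compound exposure 17 h, 37 degrees C.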

For experiment [18], the target named is Peroxisome proliferator-activated receptor alpha (Homo sapiens) (UniProt Q07869). Put plainly: qHTS assay for small molecule agonists of the peroxisome proliferator-activated receptor alpha (PPARalpha) signaling pathway (AID 651778). Further: % of control where 0% means no effect. Particulars: PathHunter PPARalpha complementation, chemiluminescence, 6 h; stronger effect = higher value. In outline: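 Enzyme-fragment complementation assay in which ligand-bound PPARalpha translocates and forms an active enzyme that generates chemiluminescence. Cells were plated overnight, exposed to compound for 6 hr at 37 C, and then given detection reagent for 60 min at room temperature.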

A short description of experiment [19]: qHTS assay for cell viability of HEK293 cells (AID 743288). Further: on the % scale 0 is the no-effect control and ±100 the full control effect; nearly all actives have a fitted effect of over 50% in size. Particulars: ATP luminescence (CellTiter-Glo), 18 h, stronger effect = lower value. The method, boiled down: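 After 18 h compound exposure at 37 C, parental HEK293 cells (2,000/well) are lysed with CellTiter-Glo and luminescence is read following 30 min at room temperature.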
A short description of experiment [20]: qHTS assay for cell viability of the p53RE-bla HCT-116 cell line (AID 743292). Further: on the % scale 0 is the no-effect control and ±100 the full control effect; nearly all actives have a fitted effect of over 55% in size. Particulars: p53RE-bla HCT-116 viability, ATP luminescence, 16 h; series mostly up to 95 µM. The method, boiled down:
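Luminescent ATP quantitation (CellTiter-Glo) served as the viability read-out; reagent was added after 16 h compound exposure at 37 C and read after 30 min at room temperature. Cells: p53RE-bla HCT-116, 4,000 per well.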

Peroxisome proliferator-activated receptor alpha (Homo sapiens), sequence (Q07869 whole entry, looked up, the tested form may be a part): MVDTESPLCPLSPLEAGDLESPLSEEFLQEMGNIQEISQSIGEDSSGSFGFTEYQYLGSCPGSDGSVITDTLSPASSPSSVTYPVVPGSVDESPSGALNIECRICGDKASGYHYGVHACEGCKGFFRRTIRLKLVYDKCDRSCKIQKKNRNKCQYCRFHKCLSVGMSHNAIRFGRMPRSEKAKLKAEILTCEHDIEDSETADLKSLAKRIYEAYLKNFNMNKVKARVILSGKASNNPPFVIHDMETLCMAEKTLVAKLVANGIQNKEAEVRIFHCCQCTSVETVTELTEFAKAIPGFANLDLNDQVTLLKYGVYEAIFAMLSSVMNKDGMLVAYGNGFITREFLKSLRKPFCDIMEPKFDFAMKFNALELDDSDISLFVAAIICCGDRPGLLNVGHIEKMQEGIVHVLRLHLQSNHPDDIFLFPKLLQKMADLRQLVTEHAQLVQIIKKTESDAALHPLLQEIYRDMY

In the case of `O=[N+]([O-])c1ccc2c3c(cccc13)CC2`, the Potency in [1], in [2], in [3] and in experiment [4] was over 92 µM each time. The caspase-3 activation in [5] is 0.699%. Further, the result in experiment [6], in experiment [7], in experiment [8], in experiment [9], in [10] and in [11] was inactive. Besides, in [13], the compound was called inactive. Moreover, the Potency entry in [12], in experiment [14], in [15], in experiment [16], in experiment [17] and in experiment [20] was “inactive” throughout. Further, the max response in experiment [18] was -11.3% and -0.119%; in experiment [19], -14% and -2.65%.

As to `CCCCCCCCCCCCCl`, the Potency in [1], in [2], in experiment [3] and in [4] was over 92 µM each time. In [5], the caspase-3 activation is 1.16%. Further, the result in experiment [6], in [7], in experiment [8], in [9], in experiment [10] and in experiment [11] was inactive. The result in [13] was inactive. Moreover, the Potency result in experiment [12], in experiment [14], in experiment [15], in [16], in experiment [17] and in experiment [20] was “inactive” throughout. The max response in [18] was -2.89%; in [19] it was -0.903%.

For `ClCCBr`, the Potency in experiment [1], in [2], in experiment [3] and in [4] was over 92 µM throughout. Moreover, in [5], the caspase-3 activation was 0.239%. Further, the call in [6], in [7], in [8], in experiment [9], in experiment [10] and in [11] was inactive. The outcome in experiment [13] was inactive. Besides, the Potency result in experiment [12], in experiment [14], in [15], in [16], in [17] and in experiment [20] was “inactive” throughout. Also, the max response was 0.115% in experiment [18] and -0.276% in experiment [19].

Turning to `Cc1cccc(C)c1N`, the Potency in experiment [1], in [2], in experiment [3] and in experiment [4] was over 92 µM each time. Also, in [5], the caspase-3 activation was -0.00153%. Also, the outcome in [6], in experiment [7], in experiment [8], in experiment [9], in experiment [10] and in experiment [11] was inactive. For the same compound, the outcome in experiment [13] was inactive. Also, the Potency result in experiment [12], in experiment [14], in [15], in [16], in experiment [17] and in experiment [20] was “inactive” in each case. Further, the max response in experiment [18] was 1.61%; in experiment [19], -2.34%.

As for `Cc1ccc(N)c(N)c1`, the Potency in [1] is over 92 µM; in experiment [2], 9.63 µM (active); in experiment [3] it was over 92 µM; in experiment [4], over 92 µM; in experiment [12], 15.8 µM (active); in [14], 39.8 µM (active). Also, the outcome in experiment [6], in experiment [7], in experiment [8], in experiment [9], in [10] and in [11] was inactive. Also, the Potency entry in [15], in [16], in experiment [17] and in [20] was “inactive” each time. Further, the results for the max response in experiment [18] and in experiment [19] were -2.85% and -20.1%, respectively.

As for `CCCCOC(=O)c1ccccc1N`, the Potency in [1], in experiment [2], in [3] and in [4] was over 92 µM in each case. Moreover, the caspase-3 activation in experiment [5] was 1.19%. Further, the compound was classed as inactive in [6], in [7], in experiment [8], in experiment [9], in [10] and in experiment [11]. For the same compound, the compound was classed as inactive in experiment [13]. For the same compound, the Potency entry in experiment [12], in experiment [14], in experiment [15], in experiment [16], in experiment [17] and in experiment [20] was “inactive” in each case. The figures for the max response in [18] and in experiment [19] were -4.62% and -7.97%, respectively.
